# Source: PubChem BioAssay AID527 (NMMLSC, 2006)
# The whole screen tested about 24,000 compounds, of which about 65 (0.3%) were called active.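 Rule for the calls: active = share of bacteria positive for the green fluorescent reporter and its mean brightness both inhibited by 50% or more; inactive = the rest, inconclusive results apart.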 The list comes from a sample in which actives are over-represented; it also holds similar structures and randomly drawn compounds.
# Assay: S. aureus quorum sensing inhibitors, primary screen, RNAIII-GFP reporter, flow cytometry (AID 527);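 note: 0% = AIP-stimulated control and 100% = unstimulated bacteria without AIP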
# Settings: S. aureus RN6390 RNAIII-GFP reporter, AIP-induced, flow cytometry 3 h, at 2 µM, stronger effect = higher value
# [1] = measured here: inhibition of GFP MFI
Structure (SMILES),inhibition,inhibition [1] [%]
CCc1ccc(N2CC(C(=O)NC3=NCCS3)CC2=O)cc1 (stereo not drawn),-0.9% (inactive),-2.9
NC(=O)C1(N2CCCCC2)CCN(C(=O)c2ccc(C#Cc3ccccc3)o2)CC1,14.7% (inactive),41.9
Clc1ccc(Cc2nn3c(-c4ccncc4)nnc3s2)cc1,0.3% (inactive),5.4
COc1ccc(N2CCN(C(=O)CNC(=O)c3ccc(C(C)(C)C)cc3)CC2)cc1,-5.2% (inactive),-22.7
COc1ccc(N2CCN(CCNC(=O)CCN3C(=O)COc4ccccc43)CC2)cc1,-0.3% (inactive),5.4
O=C(O)Cc1ccc(-c2ccccc2)cc1,-0.8% (inactive),3.1
CCCOC(=O)c1cc2ccccc2oc1=O,3.4% (inactive),8.3
Cc1nc2ccc(S(=O)(=O)NC(C(=O)N3CCCCCC3)C(C)C)cc2s1 (stereo not drawn),0.8% (inactive),-1
CN(C(=O)C1CCOC1)c1nnc(-c2cccnc2)s1 (stereo not drawn),-2.1% (inactive),1.3
COc1ccccc1C(=O)N1CCN=C1SCc1cccnc1,-1.3% (inactive),-5.4
Cc1ccc(NC2=NC(c3ccccc3)n3c(nc(C)cc3=O)N2)cc1 (stereo not drawn),-2.1% (inactive),-6.2
CCn1cc(C(=O)NCC2CCCO2)c(=O)c2cc(S(=O)(=O)N3CCCCC3)ccc21 (stereo not drawn),-8.4% (inactive),-14.4
C=CCOc1ccc(/C=N/n2cncn2)cc1OC,0.5% (inactive),-15.3
CNC(=O)NCCN1CCCC1=O,7.2% (inactive),22.5
COC(=O)c1ccc2c(=O)n(CC3CCCO3)c(=S)[nH]c2c1 (stereo not drawn),-2.1% (inactive),1.7
Cc1cccc(C)c1NC(=O)N1CC=C(n2c(=O)[nH]c3ccccc32)CC1,8.3% (inactive),17.1
Cc1ccc(-c2nc(CS(=O)CC(=O)N3CCN(c4ncccn4)CC3)c(C)o2)cc1 (stereo not drawn),-2.1% (inactive),-1.4
CCOC(=O)CSC1=C(C#N)C(c2sccc2C)CC(=O)N1 (stereo not drawn),-0.9% (inactive),-28.9
CCOC(=O)CSc1nnc(NC(=O)c2cccc(S(=O)(=O)N3CCCCC3)c2)s1,-0.3% (inactive),13
O=C(CC(NS(=O)(=O)c1ccc(Cl)cc1)c1ccco1)NC1CCCC1 (stereo not drawn),7.7% (inactive),13.1
Cc1ccc(C)c(N2CCN(C(=O)CCCCn3c(=O)[nH]c4ccccc4c3=O)CC2)c1,71.2% (active),71.1

Structure (SMILES),inhibition,inhibition [1] [%]
C=CCn1c2ccccc2c2nnc(SC(CC)C(=O)Nc3nc(C)c(C(=O)OCC)s3)nc21 (stereo not drawn),28.9% (inactive),48.3
CCCNC(=O)Nc1ccccc1C(=O)Nc1ccc(OC)cc1,1.7% (inactive),13.6
Cn1c(COc2ccc(Cl)cc2)nc2ccccc2c1=O,-6.8% (inactive),-42.8
CCC(=O)c1ccc(OCC(O)CN2C(=O)NC(C)(C)C2=O)cc1 (stereo not drawn),-0.8% (inactive),-2.7
CSc1cccc(NC(=O)C2CCCN2S(=O)(=O)c2ccc3c(c2)CCC(=O)N3)c1 (stereo not drawn),8.9% (inactive),21
CCOc1ccc(/C(O)=C2/C(=O)C(=O)N(Cc3cccnc3)C2c2ccc(N(C)C)cc2)c(C)c1 (stereo not drawn),-1.8% (inactive),-3.1
O=C(c1ccccc1)c1ccc2nc(N3CCCCC3)c3nncn3c2c1,-1.8% (inactive),-34.9
CC1CCCCC1NC(=O)CCS(=O)(=O)c1cccc2nonc12 (stereo not drawn),4% (inactive),22.1
COc1ccc(NC(=O)c2c(SC)nsc2SC)cc1,67.4% (active),74.3
CCCCN(C)C(=O)c1ccc2c(c1)N(CC)C(=O)c1ccccc1S2(=O)=O,-3% (inactive),-32.6
Cc1ccccc1CN1CCN(C(=O)c2cccc(F)c2)CC1,-0.2% (inactive),-10.6
O=C(Nc1ccncc1)c1cc2ccccc2o1,0% (inactive),2.6
O=C(CCS(=O)(=O)Cc1ccccc1F)NCCCN1CCCCC1,-1.8% (inactive),-2.4
CCOc1ccc(-c2nnn(CC(=O)N3CCN(c4ccc(F)cc4)CC3)n2)cc1OCC,0.7% (inactive),1.3
COc1ccc(-n2ncc3c(N4CCCc5ccccc54)ncnc32)cc1,-3.1% (inactive),-2.2
CCOc1ccc(OCC)c(NC(=O)C2CCN(S(=O)(=O)c3c(C)noc3C)CC2)c1,-1.2% (inactive),-15.6
CC(=O)C1C(c2cccc(Oc3ccccc3)c2)NC(=O)NC1(O)C(F)(F)F (stereo not drawn),18.4% (inactive),32
Cc1ccc(CNC(=O)C2CCCN(S(C)(=O)=O)C2)cc1 (stereo not drawn),0.6% (inactive),10
CC1CN(C(=O)c2ccc3c(c2)OCO3)OC(c2ccccc2)O1 (stereo not drawn),6% (inactive),10.1
O=C(NCc1ccc2c(c1)OCO2)C1CCCN(S(=O)(=O)c2cccs2)C1 (stereo not drawn),16.2% (inactive),44.2
COc1cc2[nH]c(=S)n(CCN3CCCCC3C)c(=O)c2cc1OC (stereo not drawn),2.3% (inactive),17.7

Structure (SMILES),inhibition,inhibition [1] [%]
CCOc1cc(/C=N/n2cnnc2)c(Br)cc1O,-1.6% (inactive),-8.8
CC(=O)NCC(=O)N(C)C(C(=O)Nc1ccc2c(c1)OCCO2)c1ccccc1 (stereo not drawn),0.7% (inactive),7.7
Cc1cc(=O)n2nc(N3CCCC3C(=O)NCCCN3CC(C)CC(C)C3)sc2n1 (stereo not drawn),2.5% (inactive),17.6
O=C(CCOc1ccccc1)NCc1ccccc1,1.7% (inactive),8.4
COc1ccccc1C(=O)n1nc(-c2ccccc2)nc1N,-0.9% (inactive),-0.5
COc1cc2cc(CN(CCN3CCCC3)C(=O)Nc3ccccc3Cl)c(=O)[nH]c2cc1OC,-3.5% (inactive),-20.1
COC(=O)Nc1ccc(S(=O)(=O)N(C)CC(F)(F)C(F)F)cc1,-3.8% (inactive),-5.8
COc1cccc(OC)c1OCCN1CCN(C(=O)c2ccco2)CC1,-1% (inactive),4.2
CCOC(=O)c1ccc(Nc2cc(C)nc3nc(C)nn23)cc1,-5.5% (inactive),-32.8
Cc1ccc(NC(=O)CSc2nnc(-c3cnccn3)n2Cc2ccco2)cc1C,-0.7% (inactive),-6.3
COc1ccc(C2CC(c3ccc(C)cc3)Nc3ncnn32)cc1 (stereo not drawn),-0.4% (inactive),12.6
COc1ccc(C2/C(=C(/O)c3ccc(OC(C)C)cc3)C(=O)C(=O)N2CCCN2CCOCC2)cc1 (stereo not drawn),7.5% (inactive),17.8
CCOC(=O)N1CCC(NC(=O)c2ccc3nc(N4CCOCC4)sc3c2)CC1,-5.4% (inactive),-36.9
COc1cccc(CN2C(=O)CCC2(C)C(=O)NC2CCCCCC2)c1 (stereo not drawn),-1.4% (inactive),-12.5
O=C(O)c1cccc2c1C(=O)N(C1CCCCC1)C2,0% (inactive),21.1
COc1ccc(S(=O)(=O)Nc2ccc(S(=O)(=O)N3CCCCC3)cc2)cc1OC,-3.8% (inactive),-10.7
COc1ccc(C(=O)Nc2cccnc2)cc1C(=O)Nc1cccnc1,2.2% (inactive),2.6
O=C(CN1C(=O)CSc2ncccc21)N1CCOCC1,-5.1% (inactive),-14.2
CCOC(=O)N1CCN(C(=O)c2cnc3n(c2=O)CCS3)CC1,-0.4% (inactive),7.7
CN(C)CCCn1c(N)c(C#N)c2nc(C#N)c(C#N)nc21,-1% (inactive),1.8
O=C(Nc1nccs1)C1CCCN1S(=O)(=O)c1cccc2cccnc12 (stereo not drawn),10.8% (inactive),6.8

Structure (SMILES),inhibition,inhibition [1] [%]
CCOCCCN1C(=O)CN(C2CCCCC2)C(=O)C1c1ccc(OCC)c(OC)c1 (stereo not drawn),0.8% (inactive),4.3
C=CCSc1nnc(Cn2c(=O)sc3ccccc32)n1C,24.2% (inactive),43.3
Cc1ccccc1NC(=O)c1ccccc1,-2.3% (inactive),-11.3
Cc1cc(NC(=O)CSc2nnc(-c3ccc(Cl)s3)o2)no1,-5.9% (inactive),-26.8
O=C(O)C1C2C=CC(C2)C1C(=O)N1CCN(CCO)CC1 (stereo not drawn),-0.3% (inactive),-23.2
Cc1ccc(S(=O)(=O)N2C3C=CC(C3)C2C(=O)O)cc1 (stereo not drawn),-5.7% (inactive),-28.5
CSc1ccc(NC(=O)N2CC(C)OC(C)C2)cc1 (stereo not drawn),0% (inactive),1.1
COc1ccc(N2C(=O)c3cccc4cccc(c34)C2=O)nn1,-1.1% (inactive),-16.4
O=C(C(Cc1ccccc1)n1cccc1)N1CCN(C2CCCCC2)CC1 (stereo not drawn),-0.8% (inactive),-1.7
CCCS(=O)(=O)N1CCCC(C(=O)N2CCN(c3ccccc3)CC2)C1 (stereo not drawn),-1% (inactive),-6.2
Cc1nc2nc[nH]n2c(=O)c1NC(=O)c1cccc(OCC(C)C)c1,-5.4% (inactive),-8.1
CN1CCN(S(=O)(=O)c2ccc3[nH]cc(C(=O)O)c(=O)c3c2)CC1,-2.2% (inactive),-22.7
COc1cccc(-c2nnc(NC(=O)c3ccc(S(=O)(=O)N(CC(C)C)CC(C)C)cc3)o2)c1,14.3% (inactive),15.6
CN(C)/C=C1\C=C(c2ccccc2)OC1=O,0.4% (inactive),1.9
O=C(CCn1c(=O)[nH]c2ccccc2c1=O)NCCCN1CCN(c2cccc(Cl)c2)CC1,-4.8% (inactive),-25.8
COCCNC(=S)c1ccc(OC)cc1,-3.4% (inactive),-6.1
CCOc1ccc(S(=O)(=O)n2ccnc2)c2ccccc12,3.6% (inactive),12.2
CSC1=NCCN1C(=O)c1ccc(S(=O)(=O)N2CCOCC2)cc1,-5.9% (inactive),-16.9
CCOC(=O)CSc1nnc(CNC(=O)c2cccs2)n1-c1cc(OC)ccc1OC,1.2% (inactive),29.5
Cc1cc(Cl)c(S(=O)(=O)Nc2ccc3c(c2)OCCO3)cc1OCC(N)=O,-0.7% (inactive),-17.3
Cc1cc(C)c2c(n1)nn1c(N3CCOCC3)cc(C)nc21,-1.1% (inactive),1.4
